Assay outcomes (PubChem)
Compounds with a hit are over-represented: about 2.1% of the library has one in this group of screens.
LANA-H2B inh – blocks KSHV LANA binding to histone H2A/H2B; inhibition, % (no concentration beside the values); AID 2629; 0.6% of 320,000 active; Q9QR71; cell-free LANA-H2A/H2B peptide, fluorescence polarization; in the data active means inhibition mostly above about 10%, no sharp cut-off; inactive means mostly below about 6.7%
HDAC3 inh – blocks human histone deacetylase 3 | O15379 | recombinant HDAC3, fluorogenic peptide/trypsin coupled, fluorescence | inhibition, % at 8.3 µM | 0.15% of 320,000 active | AID 2718; in the data active means inhibition above about 26%, passing the limit was not always enough
IDE cell activ – boosts human insulin-degrading enzyme activity in HEK cells; activation, % at 5.96 µM; AID 493087; 0.073% of 340,000 active; P14735; FAbeta-B cleavage, fluorescence polarization; 0% vehicle, 100% cell-free pure enzyme wells;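 active means activation above the mean of all tested compounds plus 3 SD, set per screening campaign, cut at about 17% in these data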
Mot1-301 SUMO – inhibitors of SUMOylation pathway: yeast Mot1-301 growth rescue. S. cerevisiae Mot1-301 growth rescue, ATP luminescence, 38.5C; percent above DMSO median, 100 means doubled. growth rescue, % at 18.8 µM. 1% of 320,000 active. AID 2716;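 active means every valid replicate shows activation above 250% relative to neutral control wells; inactive means the rest, any valid replicate at or below 250%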;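 further: OY570 slx delta 5 strain wells were the positive control but not used for scaling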
IDE inh – inhibits human insulin-degrading enzyme in HEK cells. P14735. inhibition, % at 5.59 µM. 0.41% of 320,000 active. AID 434962. FAbetaB cleavage, fluorescence polarization;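 active means percent inhibition above the average of all tested compounds plus 3 SD, set per screening campaign, cut at about 16% in these data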;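 further: IDE supplied by intact live HEK cells; FP after avidin binding of uncleaved biotin substrate so inhibition keeps polarization high; 0% = DMSO wells and 100% = 60 µM reference IDE inhibitor Ii1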
Active calls of the source: *; i = inactive; · = no result given; + = active, no number.

SMILES	LANA-H2B inh	HDAC3 inh	IDE cell activ	Mot1-301 SUMO	IDE inh
CN1CCN(C(CNS(=O)(=O)c2ccc(Br)cc2)c2ccc3c(c2)OCO3)CC1 (stereo not given)	-8	6	8	-4	-2
CCC(NC(=O)C1C2C=CC(C2)C1C(=O)O)c1ccc(C)cc1 (stereo not given)	104*	0	1	-8	-3
O=C(O/N=C(/c1ccccc1)c1ccncc1)c1cccc(F)c1	-4	17	6	7	-4
COc1cc(/C=C2/SC(=S)N(Cc3ccccc3)C2=O)cc(Cl)c1O	-11	4	-118	1	86*
O=C(Nc1ccccc1C(F)(F)F)N1CCC(n2c(=O)[nH]c3ccccc32)CC1	-3	3	4	6	5
Nc1cccc(Nc2nc(OC(C(F)(F)F)C(F)(F)F)nc(OC(C(F)(F)F)C(F)(F)F)n2)c1	2	49*	-2	242	4
Cc1ccc(NC(=S)NC2CCSc3ccccc32)cc1C (stereo not given)	0	10	-6	i	2
O=C(Nc1ccccc1)OCCN1CCN(Cc2ccccc2)CCC1=O	-3	0	2	2	0
O=C(Cn1ccc2cc(S(=O)(=O)N3CCCC3)ccc21)NCCc1ccccc1	12*	5	1	20	7
O=C(CCC1CCCC1)NNC(=O)COc1ccc(Br)cc1	3	1	1	-4	-1
Cc1ccc(S(=O)(=O)N2CCCN(C(=O)c3ccc(-n4cccn4)cc3)CC2)cc1	-4	0	-1	35	6
CC(Nc1cc(N2CCCC2)ccc1[N+](=O)[O-])c1ccccc1 (stereo not given)	6	-7	4	-2	-2
C[C@H]1CN([C@@H](C)CO)C(=O)c2cccc(NC(=O)Nc3ccc(C(F)(F)F)cc3)c2O[C@@H]1CN(C)C(=O)Nc1ccc(F)cc1	4	35*	-1	13	8
Cc1ccc(NS(=O)(=O)c2cc(NC(=O)c3ccc4c(c3)NC(=O)CS4)ccc2Cl)c(C)c1	0	16	0	34	4
CC(=O)c1ccc(CCCCCCCCCC(=O)O)s1	2.8*	4	-8	155	-2
Fc1ccccc1CNc1nc(-c2cccnc2)nc2ccccc12	-2	5	-9	142	6
COc1ccc(S(=O)(=O)N2CCC3(CC2)OCCN3S(=O)(=O)c2ccc(C)cc2)cc1OC	-3	-4	0	-4	3
COc1ccc(S(=O)(=O)Nc2ccc3c(c2)C(=O)N([C@H](C)CO)C[C@H](C)[C@@H](CN(C)C(=O)Nc2ccc4c(c2)OCO4)O3)cc1	-2	-1	-2	-19	3
CCCc1cc(=O)[nH]c(-n2[nH]c3c(c2=O)CCCC3)n1	2	7	-1	-7	19*
CCc1ccc(N2CC(C(=O)NC3CCCCC3C)CC2=O)cc1 (stereo not given)	-8	2	6	249	-2
CCCc1ccc(C(=O)CCC(=O)O)cc1	+	-3	10	-2	10
CC(C)c1ccc(OCCCCN2CCCCC2)cc1	5	2	4	352*	-4
Cc1sc2nc(SCC(=O)N3CC(C)OC(C)C3)n(C)c(=O)c2c1C (stereo not given)	3	1	-2	-8	-6
CCCC(=O)Nc1ccc2c(c1)nc(CN1CCN(C(=O)OCC)CC1)n2CC	4	2	2	0	-2
CCN(CC)CCCN=C1N[C@@H](c2cccc(C(F)(F)F)c2)C(C(=O)OC)=C(C)N1CC	-4	3	5	-8	3
SMILES	LANA-H2B inh	HDAC3 inh	IDE cell activ	Mot1-301 SUMO	IDE inh
O=C(Cn1nc(Cc2cccnc2)c2ccccc2c1=O)Nc1ccccc1F	16*	-7	0	79	-2
COc1ccc(OC)c(S(=O)(=O)N2CCN(c3ccccc3)CC2)c1	6	0	2	-8	-4
O=C1/C(=C/c2ccc(O)c([N+](=O)[O-])c2)SC(=S)N1Cc1ccccc1	2	1	3	-16	-2
O=C(Nc1ccccc1Oc1cccnc1)C1CCCN(C/C=C/c2ccccc2)C1 (stereo not given)	-24	-2	5	-12	·
Cc1ccc(S(=O)(=O)NCC(C)n2cncn2)cc1C (stereo not given)	-1	-8	8	1	5
O=C(N/N=C/c1cccs1)c1cc(-c2cccc3ccccc23)n[nH]1	17*	6	-2	27	-9
CCN(CC)S(=O)(=O)c1ccc2c(c1)nc(SCC(=O)N(C)C1CCS(=O)(=O)C1)n2CC (stereo not given)	6	·	-3	-7	3
Cc1cc(C)n(-c2nc(-c3ccccc3)cs2)n1	-2	6	2	-5	0
C#CCOCCOCCOCCNc1nc(N2CCN(C(=O)CCCCCCCCCCNC(=O)Cn3cc(CCCCCN)nn3)CC2)nc(N2CCN(C(=O)CCCCCCCCCCNC(=O)Cn3cc(C[C@@H](C)O)nn3)CC2)n1	-4	17	22*	-12	2
CCCCN1C(=O)C(=O)N(CC(=O)c2ccc3c(c2)OCO3)C1=O	2	1	8	63	-5
CCC(C)[C@H]1CNCCN1CCC12CC3CC(CC(C3)C1)C2 (stereo not given in full)	-1	-4	5	8	2
CCN(CC)CCOC(=O)C1(c2ccccc2)CCCC1	36*	-9	1	-10	-2
O=C(CCNS(=O)(=O)c1ccc(Cl)cc1)N1CCN(c2ccccn2)CC1	0	-2	2	269*	2
CCC1CN(C(=O)N2CCC(C(=O)NCc3cc(OC)c(OC)c(OC)c3)CC2)c2ccccc2O1 (stereo not given)	4	-4	-5	16	1
COc1ccc(C(=O)n2cc(C(=O)c3cc(C)ccc3O)cn2)cc1OC	-2	53*	4	106	-2
Cn1nc(C(C)(C)C)cc1C(=O)NNC(=O)c1ccc(C(F)(F)F)cc1	-5	5	3	304*	0
COc1ccccc1N(C)S(=O)(=O)c1ccc(C(=O)N(C)Cc2ccc(OC(F)F)cc2)cc1	·	·	4	·	·
Cc1ccccc1N1CCN(C2CCCN(C(=O)c3snnc3C)C2)CC1 (stereo not given)	-1	3	4	-11	2
Cc1ccc2c(c1)C(O)(CC(=O)c1ccc(C)s1)C(=O)N2 (stereo not given)	90*	3	2	-5	0
CSc1nc(-c2ccco2)nn1C(=O)c1ccccc1	-1	97*	-2	0	0
CCN(CC(=O)NCc1cccs1)C(=O)COc1ccc(C(C)=O)cc1	+	6	8	-6	6
Cc1cc(SCC(=O)c2cccs2)nc2c(C)cccc12	-2	0	9	-18	2
